From PubChem BioAssay AID1159580 (chemical genetic matrix, 2015)
In all, about 5,500 compounds went through this assay and about 2,000 (36%) were called active. Inconclusive results (about 18%) are left out. Cut-off read from the data, not from the text of the source: active = normalized growth mostly below about 0.91 (no sharp cut-off); inconclusive = no clear call, values can overlap the other calls; inactive = mostly above about 0.92. This is one part of the list.

Experiment: chemical genetic growth profiling, strain panel (AID 1159580);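 note: tested at 20 µM; growth read once vehicle control cultures reached saturation at 30 °C; 1 = growth at the plate median or of vehicle wells; lower values mean less growth of the strain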
Settings: growth OD
[1] = S. cerevisiae deletion strains, locus YAL013W, strain DEP1, hits give low values
[2] = S. cerevisiae deletion strains, locus YBR229C, strain ROT2, hits give low values
[3] = S. cerevisiae deletion strains, locus YCL061C, strain MRC1, hits give low values
[4] = S. cerevisiae deletion strains, locus YDL101C, strain DUN1, hits give low values
[5] = S. cerevisiae deletion strains, locus YDL134C, strain PPH21, hits give low values
[6] = S. cerevisiae deletion strains, locus YDR150W, strain NUM1, hits give low values
[7] = S. cerevisiae deletion strains, locus YEL061C, strain CIN8, hits give low values
[8] = S. cerevisiae deletion strains, locus YGR078C, strain PAC10, hits give low values
[9] = S. cerevisiae deletion strains, locus YHR030C, strain SLT2, hits give low values
[10] = S. cerevisiae deletion strains, locus YHR087W, strain rtc3, hits give low values
[11] = S. cerevisiae deletion strains, locus YJL187C, strain SWE1, hits give low values
[12] = S. cerevisiae deletion strains, locus YJR043C, strain POL32, hits give low values
[13] = S. cerevisiae deletion strains, locus YJR075W, strain HOC1, hits give low values
[14] = S. cerevisiae deletion strains, locus YLR039C, strain RIC1, hits give low values
[15] = S. cerevisiae deletion strains, locus YLR058C, strain SHM2 (second series), hits give low values
[16] = S. cerevisiae deletion strains, locus YLR085C, strain ARP6, hits give low values
[17] = S. cerevisiae deletion strains, locus YLR262C, strain YPT6, hits give low values
[18] = S. cerevisiae deletion strains, locus YML094W, strain GIM5, hits give low values
[19] = S. cerevisiae deletion strains, locus YMR219W, strain ESC1, hits give low values
[20] = S. cerevisiae deletion strains, locus YNL153C, strain GIM3, hits give low values
[21] = S. cerevisiae deletion strains, locus YNL298W, strain CLA4 (second series), hits give low values
[22] = S. cerevisiae deletion strains, locus YNL322C, strain KRE1, hits give low values
[23] = S. cerevisiae deletion strains, locus YNR030W, strain Alg12, hits give low values
[24] = S. cerevisiae deletion strains, locus YPL055C, strain LGE1, hits give low values
[25] = S. cerevisiae deletion strains, locus YPL241C, strain CIN2, hits give low values
[26] = S. cerevisiae deletion strains, locus YPR135W, strain CTF4, hits give low values
[27] = S. cerevisiae strains, strain wild type, hits give low values
[28] = S. cerevisiae deletion strains, locus YMR263W, strain SAP30, hits give low values
[29] = S. cerevisiae deletion strains, locus YMR307W, strain GAS1, hits give low values

Measured: normalized growth

S=c1nccc(-c2ccc(Cl)cc2)[nH]1
inactive: [6] 1.04 | [9] 0.722 | [10] 0.912 | [11] 0.969 | [13] 0.949 | [14] 1.01 | [15] 0.957 | [17] 1.05 | [18] 0.879 | [22] 0.988
active: [1] 0.881 | [2] 0.861 | [3] 0.84 | [4] 0.844 | [5] 0.882 | [7] 0.904 | [8] 0.831 | [12] 0.818 | S. cerevisiae deletion strains, locus YKL190W, strain CNB1, hits give low values 0.849 | [16] 0.413 | [19] 0.918 | [20] 0.895 | [21] 0.76 | [23] 0.694 | S. cerevisiae deletion strains, locus YOL006C, strain TOP1, hits give low values 0.36 | [24] 0.631 | [25] 0.748 | [26] 0.554 | [27] 0.882

COC(=O)CSc1ncnc2c(C)csc12
inactive: [1] 0.989 | [2] 0.998 | [4] 0.959 | [5] 0.973 | [6] 0.948 | [7] 0.978 | [8] 0.988 | [9] 0.802 | [10] 0.998 | [12] 0.973 | [13] 0.974 | [14] 0.958 | [15] 0.995 | [16] 0.9 | [17] 0.985 | [18] 0.949 | [19] 1 | [28] 0.981 | [29] 0.903 | [20] 0.994 | [21] 0.945 | [22] 1 | [23] 0.981 | [24] 0.953 | [25] 0.986 | [26] 0.818

COC(=O)CSc1nc2ccc(Cl)cc2s1
inactive: [1] 0.964 | [2] 0.932 | [4] 0.906 | [6] 1.02 | [7] 0.96 | [8] 0.958 | [10] 0.942 | [11] 0.949 | [12] 0.977 | [13] 0.955 | [14] 0.842 | [17] 0.891 | [18] 0.901 | [19] 0.962 | [28] 1 | [29] 1.15 | [20] 0.962 | [21] 0.877 | [22] 0.959 | [23] 0.975 | [24] 0.92 | [26] 0.685
active: [9] 0.491 | [15] 0.932 | [16] 0.744 | [25] 1.18 [resistant]

O=C1NN=C2C3CC4CC12CC1(C3)C(=O)NN=C41
inactive: [1] 0.992 | [2] 0.999 | [4] 1 | [5] 1.01 | [6] 1 | [7] 0.997 | [8] 1.01 | S. cerevisiae deletion strains, locus YGR229C, strain SMI1, hits give low values 1 | [9] 1.03 | [10] 0.974 | [12] 1.02 | [13] 1.02 | [14] 1.05 | [15] 1 | [16] 0.989 | [17] 1.03 | [18] 0.974 | [19] 1 | [28] 0.974 | [20] 1.02 | [21] 0.983 | [22] 1.02 | [23] 0.978 | [24] 0.981 | [25] 0.998 | [26] 1.01 | [27] 0.999

C=CC1C2=CCOC(=O)C2=COC1OC1OC(CO)C(O)C(O)C1O (stereo not given)
inactive: S. cerevisiae deletion strains, locus YAL021C, strain ccr4, hits give low values 1.02 | S. cerevisiae deletion strains, locus YAL026C, strain drs2, hits give low values 1.02 | S. cerevisiae deletion strains, locus YAL030W, strain snc1, hits give low values 1.02 | S. cerevisiae deletion strains, locus YBL061C, strain skt5, hits give low values 1.01 | S. cerevisiae deletion strains, locus YBR009C, strain hhf1, hits give low values 1.02 | S. cerevisiae deletion strains, locus YBR023C, strain chs3, hits give low values 1.01 | S. cerevisiae deletion strains, locus YBR171W, strain sec66, hits give low values 1.02 | S. cerevisiae deletion strains, locus YBR231C, strain swc5, hits give low values 1.02 | S. cerevisiae deletion strains, locus YBR279W, strain paf1, hits give low values 1.01 | S. cerevisiae deletion strains, locus YCL011C, strain gbp2, hits give low values 1.02 | S. cerevisiae deletion strains, locus YCL016C, strain dcc1, hits give low values 1.01 | [3] 1.02 | S. cerevisiae deletion strains, locus YCL069W, strain vba3, hits give low values 1.02 | S. cerevisiae deletion strains, locus YCR088W, strain abp1, hits give low values 1.02 | S. cerevisiae deletion strains, locus YDL005C, strain med2, hits give low values 1.01 | S. cerevisiae deletion strains, locus YDL040C, strain nat1, hits give low values 1.02 | S. cerevisiae deletion strains, locus YDR001C, strain nth1, hits give low values 1.02 | S. cerevisiae deletion strains, locus YDR069C, strain doa4, hits give low values 1.02 | S. cerevisiae deletion strains, locus YDR137W, strain rgp1, hits give low values 1.08 | S. cerevisiae deletion strains, locus YDR159W, strain sac3, hits give low values 1.02 | S. cerevisiae deletion strains, locus YDR195W, strain ref2 1.01 | S. cerevisiae deletion strains, locus YDR297W, strain sur2, hits give low values 1.02 | S. cerevisiae deletion strains, locus YDR334W, strain swr1, hits give low values 1.02 | S. cerevisiae deletion strains, locus YDR335W, strain msn5, hits give low values 1.02 | S. cerevisiae deletion strains, locus YDR392W, strain spt3, hits give low values 1.02 | S. cerevisiae deletion strains, locus YEL003W, strain gim4, hits give low values 1.02 | S. cerevisiae deletion strains, locus YEL037C, strain rad23, hits give low values 1.02 | S. cerevisiae deletion strains, locus YEL061C, strain CIN8 (second series), hits give low values 1.03 | S. cerevisiae deletion strains, locus YER015W, strain faa2, hits give low values 1.01 | S. cerevisiae deletion strains, locus YER016W, strain bim1, hits give low values 1.02 | S. cerevisiae deletion strains, locus YER111C, strain swi4, hits give low values 1.01 | S. cerevisiae deletion strains, locus YER155C, strain BEM2 (second series), hits give low values 1.05 | S. cerevisiae deletion strains, locus YFR010W, strain ubp6, hits give low values 1.03 | S. cerevisiae deletion strains, locus YGL167C, strain pmr1, hits give low values 1.02 | S. cerevisiae deletion strains, locus YGL173C, strain kem1, hits give low values 1.02 | S. cerevisiae deletion strains, locus YGL227W, strain vid30, hits give low values 1.03 | S. cerevisiae deletion strains, locus YGL240W, strain doc1, hits give low values 1.02 | S. cerevisiae deletion strains, locus YGL253W, strain hxk2, hits give low values 1.03 | S. cerevisiae deletion strains, locus YHR013C, strain ard1, hits give low values 1.04 | S. cerevisiae deletion strains, locus YHR027C, strain rpn1, hits give low values 1.02 | S. cerevisiae deletion strains, locus YHR142W, strain chs7, hits give low values 1.04 | S. cerevisiae deletion strains, locus YJL092W, strain hpr5, hits give low values 1.01 | S. cerevisiae deletion strains, locus YJL095W, strain BCK1 (second series), hits give low values 1.02 | S. cerevisiae deletion strains, locus YJL115W, strain asf1, hits give low values 1.03 | S. cerevisiae deletion strains, locus YJL129C, strain trk1, hits give low values 1.04 | S. cerevisiae deletion strains, locus YJL154C, strain vps35, hits give low values 1.01 | S. cerevisiae deletion strains, locus YJL164C, strain tpk1, hits give low values 1.02 | S. cerevisiae deletion strains, locus YJL166W, strain qcr8, hits give low values 1.02 | [11] 1.02 | S. cerevisiae deletion strains, locus YKL160W, strain elf1, hits give low values 1.01 | S. cerevisiae deletion strains, locus YKR026C, strain gcn3, hits give low values 1.02 | S. cerevisiae deletion strains, locus YKR091W, strain srl3, hits give low values 1.02 | S. cerevisiae deletion strains, locus YLL001W, strain dnm1, hits give low values 1.02 | S. cerevisiae deletion strains, locus YLL026W, hits give low values 1.01 | S. cerevisiae deletion strains, locus YLL041C, strain sdh2, hits give low values 1.02 | S. cerevisiae deletion strains, locus YLR027C, strain aat2, hits give low values 1.01 | S. cerevisiae deletion strains, locus YLR221C, strain rsa3, hits give low values 1.02 | S. cerevisiae deletion strains, locus YLR258W, strain gsy2, hits give low values 1.01 | S. cerevisiae deletion strains, locus YLR262C, strain YPT6 (second series), hits give low values 1.03 | S. cerevisiae deletion strains, locus YLR320W, strain mms22, hits give low values 1.03 | S. cerevisiae deletion strains, locus YLR342W, strain FKS1, hits give low values 1 | S. cerevisiae deletion strains, locus YLR357W, strain rsc2, hits give low values 1 | S. cerevisiae deletion strains, locus YLR370C, strain arc18, hits give low values 1.03 | S. cerevisiae deletion strains, locus YLR384C, strain iki3, hits give low values 1.01 | S. cerevisiae deletion strains, locus YML120C, strain ndi1, hits give low values 1.02 | S. cerevisiae deletion strains, locus YMR058W, strain fet3, hits give low values 1.02 | S. cerevisiae deletion strains, locus YMR125W, strain sto1, hits give low values 1.03 | S. cerevisiae deletion strains, locus YMR129W, hits give low values 1.02 | S. cerevisiae deletion strains, locus YMR205C, strain PFK2, hits give low values 1.03 | S. cerevisiae deletion strains, locus YMR231W, strain pep5, hits give low values 1.03 | S. cerevisiae deletion strains, locus YNL071W, strain lat1, hits give low values 1.02 | S. cerevisiae deletion strains, locus YNL209W, strain ssb2, hits give low values 1.01 | S. cerevisiae deletion strains, locus YNL248C, strain rpa49, hits give low values 1.05 | S. cerevisiae deletion strains, locus YNL322C, strain KRE1 (second series), hits give low values 1.02 | S. cerevisiae deletion strains, locus YNR049C, strain mso1, hits give low values 1.01 | S. cerevisiae deletion strains, locus YOR001W, strain rrp6, hits give low values 1.01 | S. cerevisiae deletion strains, locus YOR070C, strain gyp1, hits give low values 1.02 | S. cerevisiae deletion strains, locus YOR080W, strain dia2, hits give low values 1.02 | S. cerevisiae deletion strains, locus YOR083W, strain WHI5, hits give low values 1.01 | S. cerevisiae deletion strains, locus YOR106W, strain vam3, hits give low values 1.02 | S. cerevisiae deletion strains, locus YOR265W, strain rbl2, hits give low values 1.01 | S. cerevisiae deletion strains, locus YOR270C, strain vph1, hits give low values 1.11 | S. cerevisiae deletion strains, locus YOR290C, strain snf2, hits give low values 1.02 | S. cerevisiae deletion strains, locus YPL051W, strain arl3, hits give low values 1.01 | S. cerevisiae deletion strains, locus YPL078C, strain atp4, hits give low values 1.04 | S. cerevisiae deletion strains, locus YPL106C, strain sse1, hits give low values 1.02 | S. cerevisiae deletion strains, locus YPL240C, strain hsp82, hits give low values 1
